# Results as given in PubChem BioAssay (NCATS).
# Inconclusive results are not listed. Entries that show only a call come without a potency. Values without a mark were called inactive. Calls of active or inactive are those of the source. Calls follow the shape of the dose curve; as a rule, active = well fitted curve in the direction sought with a large enough effect; inconclusive = small, poorly fitted or top-dose-only effect, or another doubt; inactive = no such curve, though single readings can be large; an effect the other way counts as inactive or inconclusive.
# Columns and labels:
# [1] = target: Rap guanine nucleotide exchange factor 3 (Homo sapiens) (UniProt O95398); test: Confirmatory qHTS for antagonist of cAMP-regulated guanine nucleotide exchange factor 3 (EPAC1) (AID 1645880); details: EPAC1 Rap1B-BODIPY-GDP exchange, fluorescence; activity, negative = inhibition: at 115 µM (top of the series); also: nearly all actives have a fitted effect of over 55% in size; also: potency is read from the fitted curve at half-maximal effect
# Sequence of Rap guanine nucleotide exchange factor 3 (Homo sapiens) (O95398 whole entry, looked up): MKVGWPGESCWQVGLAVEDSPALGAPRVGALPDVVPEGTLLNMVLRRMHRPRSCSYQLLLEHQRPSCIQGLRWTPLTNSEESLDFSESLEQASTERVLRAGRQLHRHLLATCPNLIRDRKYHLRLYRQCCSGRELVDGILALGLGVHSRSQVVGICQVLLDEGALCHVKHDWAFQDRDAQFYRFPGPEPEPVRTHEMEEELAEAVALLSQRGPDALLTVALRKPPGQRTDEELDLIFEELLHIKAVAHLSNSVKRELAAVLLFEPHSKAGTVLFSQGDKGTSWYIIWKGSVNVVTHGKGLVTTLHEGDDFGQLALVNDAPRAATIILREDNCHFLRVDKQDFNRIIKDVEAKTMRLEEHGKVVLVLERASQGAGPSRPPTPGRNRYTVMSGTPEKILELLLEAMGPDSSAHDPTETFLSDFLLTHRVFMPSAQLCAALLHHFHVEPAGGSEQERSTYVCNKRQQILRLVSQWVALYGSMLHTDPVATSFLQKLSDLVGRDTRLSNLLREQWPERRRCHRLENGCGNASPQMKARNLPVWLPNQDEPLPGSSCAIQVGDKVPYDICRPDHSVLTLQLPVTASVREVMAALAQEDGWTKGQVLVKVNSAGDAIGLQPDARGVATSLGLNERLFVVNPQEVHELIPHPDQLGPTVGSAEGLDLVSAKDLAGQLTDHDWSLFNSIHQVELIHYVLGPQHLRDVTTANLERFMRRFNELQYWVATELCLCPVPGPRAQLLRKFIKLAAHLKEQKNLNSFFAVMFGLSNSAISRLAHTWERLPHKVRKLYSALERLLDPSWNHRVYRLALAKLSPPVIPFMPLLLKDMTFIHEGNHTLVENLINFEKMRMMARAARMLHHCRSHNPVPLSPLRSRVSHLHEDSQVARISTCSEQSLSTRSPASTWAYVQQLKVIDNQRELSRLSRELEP
# Method in brief: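 Nucleotide exchange uses 100 nM EPAC1, 250 nM RAP1B-BODIPY-GDP and 50 uM GDP, with compounds in a concentration-titration series. After 5 min at room temperature, fluorescence (480 nm ex/540 nm em) is read every 5 min for 30 min. Data are normalized to control ATA and DMSO.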
# [2] = target: Rap guanine nucleotide exchange factor 3 (Homo sapiens) (UniProt O95398); test: Confirmatory qHTS for agonist of cAMP-regulated guanine nucleotide exchange factor 3 (EPAC1) (AID 1645881);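 also: EPAC1 catalysed release of BODIPY-GDP from Rap1B seen as fluorescence loss; nearly all actives have a fitted effect of over 75% in size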
# [3] = target: Rap guanine nucleotide exchange factor 4 (Homo sapiens) (UniProt Q8WZA2); test: Confirmatory qHTS for antagonist of cAMP-regulated guanine nucleotide exchange factor 4 (EPAC2) (AID 1645885); also: nearly all actives have a fitted effect of over 25% in size; also: potency is read from the fitted curve at half-maximal effect
# Sequence of Rap guanine nucleotide exchange factor 4 (Homo sapiens) (Q8WZA2 whole entry, looked up): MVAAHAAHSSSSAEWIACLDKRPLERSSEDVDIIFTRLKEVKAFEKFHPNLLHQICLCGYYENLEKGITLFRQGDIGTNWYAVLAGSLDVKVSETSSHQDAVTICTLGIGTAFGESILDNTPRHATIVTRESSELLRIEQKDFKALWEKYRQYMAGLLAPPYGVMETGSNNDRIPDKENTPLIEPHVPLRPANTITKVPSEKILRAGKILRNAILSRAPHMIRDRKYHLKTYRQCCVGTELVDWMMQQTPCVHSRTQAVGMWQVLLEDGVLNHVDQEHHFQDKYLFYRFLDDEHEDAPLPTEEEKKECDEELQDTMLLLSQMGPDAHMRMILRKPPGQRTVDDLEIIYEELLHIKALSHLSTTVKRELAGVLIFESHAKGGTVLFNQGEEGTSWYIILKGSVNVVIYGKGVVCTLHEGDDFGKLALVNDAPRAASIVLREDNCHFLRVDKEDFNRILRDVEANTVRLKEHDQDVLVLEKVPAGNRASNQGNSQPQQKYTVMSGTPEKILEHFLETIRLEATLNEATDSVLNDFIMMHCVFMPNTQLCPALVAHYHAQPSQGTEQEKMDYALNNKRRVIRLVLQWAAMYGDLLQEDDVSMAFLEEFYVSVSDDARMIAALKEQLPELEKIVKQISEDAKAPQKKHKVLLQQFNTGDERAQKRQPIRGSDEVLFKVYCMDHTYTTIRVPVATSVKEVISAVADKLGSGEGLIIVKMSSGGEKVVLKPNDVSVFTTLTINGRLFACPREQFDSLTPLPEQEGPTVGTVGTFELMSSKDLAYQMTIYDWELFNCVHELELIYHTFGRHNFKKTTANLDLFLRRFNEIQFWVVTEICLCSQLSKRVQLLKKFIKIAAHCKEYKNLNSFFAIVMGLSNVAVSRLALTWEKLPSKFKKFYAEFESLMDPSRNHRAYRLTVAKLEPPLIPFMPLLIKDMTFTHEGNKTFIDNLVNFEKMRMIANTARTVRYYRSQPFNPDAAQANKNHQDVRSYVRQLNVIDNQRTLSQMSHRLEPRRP
# [4] = target: Rap guanine nucleotide exchange factor 3 (Homo sapiens) (UniProt O95398); test: Counterscreen qHTS for antagonist of cAMP-regulated guanine nucleotide exchange factor 3 (EPAC1) (AID 1645888);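 also: fluorescence loss as bound BODIPY-GDP is released from Rap1B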
# Method in brief: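 Rap1B-BODIPY-GDP 250 nM + GDP 50 uM; cpds 7-pt, final 9.74 nM–152 uM (activator mode) or from 7.32 nM upwards (inhibitor mode); RT; FI 480/540 nm at 5 and 30 min, then ± cAMP, reread.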
Compound,Potency [1],Potency [2],Potency [3],Potency [4]
COC(=O)C1=C(C)N(c2ccc(OC)cc2)C(C)=C(C(=O)OC)C1c1ccccc1,inactive,inactive,inactive,inactive
COc1cccc(-c2nc(N3CCN(c4ccccc4)CC3)c3ccccc3n2)c1O,inactive,inactive,inactive,inactive
OC(c1ccc2ccccc2n1)c1c(Cl)cccc1Cl (stereo not drawn),inactive,inactive,inactive,inactive
O=C(Nc1ccccc1OCc1ccccc1)c1ccccc1Br,inactive,inactive,1.51 µM (active),inactive
Cc1ccc(CNC(=O)CN(c2cc(C)cc(C)c2)S(=O)(=O)c2c(C)[nH]c(=O)[nH]c2=O)cc1,inactive,inactive,inactive,inactive
Cc1cc(Br)cc(C=Nc2ccc(N3CCOCC3)cc2)c1O,inactive,inactive,inactive,inactive
COc1ccccc1CN(C)CC(=O)Nc1ccc(Cl)cc1F,inactive,inactive,inactive,inactive
COc1cc2c(cc1NC(=O)C(C)Oc1ccc(Cl)cc1Cl)oc1ccccc12 (stereo not drawn),inactive,inactive,inactive,inactive
CCN(C(=O)c1sc2cc(OC)ccc2c1Cl)c1ccccc1,inactive,inactive,inactive,inactive
COc1cc2c(cc1OC)C(c1cccc(Cl)c1)CC(=O)N2 (stereo not drawn),inactive,inactive,inactive,inactive
CCOc1ccccc1NC(=O)c1ccccc1-c1ccccc1,inactive,inactive,inactive,inactive
Cc1cccc(CNC(=O)c2ccc(-c3nc(CS(=O)(=O)c4ccccc4)c(C)o3)cc2)c1,inactive,inactive,inactive,inactive
CCCCCCOC(=O)C(C#N)c1nc2ccccc2nc1N1CCCCC1 (stereo not drawn),inactive,inactive,inactive,inactive
COC(=O)c1c(SC)nc2ccccc2c1OCc1ccc(Cl)cc1,inactive,inactive,inactive,inactive
COc1ccc2c(c1)Cc1sc(NC(=O)c3cccc(C)c3)nc1-2,84.9 µM (active),inactive,inactive,inactive
COc1ccc(C(NC(=O)c2cc(OC)ccc2OC)c2ccccc2)cc1 (stereo not drawn),inactive,inactive,inactive,inactive
Cc1cc(C)cc(NC(=O)c2sc3nc(-c4cc5ccccc5oc4=O)[nH]c(=O)c3c2C)c1,inactive,inactive,inactive,inactive
